Inconclusive results are not listed. Where a call stands in place of a potency, no number is given. The source made the active and inactive calls. Calls come from the whole dose curve.

The values below come from PubChem BioAssay (Tox21).
Potency is the fitted concentration of half-maximal effect.

Sequence of Acetylcholinesterase (Homo sapiens) (P22303 whole entry, looked up): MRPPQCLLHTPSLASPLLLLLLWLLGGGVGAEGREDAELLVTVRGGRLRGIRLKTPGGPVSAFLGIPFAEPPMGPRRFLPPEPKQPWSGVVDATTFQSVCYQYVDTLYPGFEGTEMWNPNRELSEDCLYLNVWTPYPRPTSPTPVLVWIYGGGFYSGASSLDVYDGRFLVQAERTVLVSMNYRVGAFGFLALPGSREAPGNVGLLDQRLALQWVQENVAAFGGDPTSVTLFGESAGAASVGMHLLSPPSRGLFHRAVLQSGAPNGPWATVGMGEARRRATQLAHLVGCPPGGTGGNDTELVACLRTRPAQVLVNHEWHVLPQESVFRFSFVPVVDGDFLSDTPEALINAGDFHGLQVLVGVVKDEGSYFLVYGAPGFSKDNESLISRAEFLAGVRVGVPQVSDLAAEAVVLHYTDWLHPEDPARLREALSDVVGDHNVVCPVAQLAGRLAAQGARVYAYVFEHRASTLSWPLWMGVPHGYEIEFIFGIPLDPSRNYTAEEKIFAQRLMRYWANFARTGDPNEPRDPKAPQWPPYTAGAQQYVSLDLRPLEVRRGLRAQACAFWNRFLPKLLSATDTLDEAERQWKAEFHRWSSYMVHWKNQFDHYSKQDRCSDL

This assay has as its target Acetylcholinesterase (Homo sapiens) (UniProt P22303). Nature of the assay: Acetylcholinesterase (AChE) small molecule antagonists: fluorescence cell-based qHTS assay (AID 1347398). Note: nearly all actives have a fitted effect of over 50% in size. The conditions noted are these: SH-SY5Y cells; Potency: AChE activity; outcome: AChE activity; series mostly up to 115 µM. Put shortly:
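Cells (SH-SY5Y) attached overnight, were dosed with compound or DMSO vehicle for 30 min at 37 C, and then incubated 40 min at room temperature with acetylthiocholine and Thiolite Green; green fluorescence indexed AChE activity.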
Consider `COC(=O)c1ccc(OC)cc1`, for which the Potency entry was “inactive”. Same read-out and setting: then `COC(=O)c1cc(S(N)(=O)=O)ccc1OC`, with “inactive”; and `CC(CN=Cc1ccccc1O)N=Cc1ccccc1O` (stereo not given), with “inactive”.

In the case of `CCC(=O)/C=C/c1ccc(OC)cc1`, the Potency entry is “inactive”. Same read-out and setting: then `CCCCOCCOC(=O)CCCCCCCCC(=O)OCCOCCCC`, with “inactive”. `O=S(=O)(O)CCN1CCN(CCO)CC1`: the Potency entry was “inactive”. On the same count and under the same terms, then `C#CCOC(=O)[C@@H](C)Oc1ccc(Oc2ncc(Cl)cc2F)cc1`, with “inactive”; and `O=C(O)Cc1sc(-c2ccccc2)nc1-c1ccc(Cl)cc1`, with “inactive”; and `Cc1cc(-n2nc3ccc(Cl)cc3n2)c(O)c(C(C)(C)C)c1`, with “inactive”. Same read-out and setting: the result for `O=C(O)c1ccccc1-c1ccc(C(F)(F)F)cc1` reads “inactive”; that for `CC1OCCC1=O` (stereo not given), “inactive”. The same measure, in the same setting: the result for `CC(C)CCCO` reads “inactive”; that for `N#CCCCC(C#N)CCC#N` (stereo not given), “inactive”.

For `CCOc1cccc(N)c1`, the Potency entry is “inactive”. The same measure, in the same setting: then `Clc1cc(Cl)c2c(c1)N=C1CCCCCN1C2`, with 617 nM (active); and `CCCCCCCCCCCCC1CO1` (stereo not given), with “inactive”. On the same count and under the same terms, the result for `COc1cc(-c2ccc(N=C=O)c(OC)c2)ccc1N=C=O` reads “inactive”. On to `C=CC(=O)NCOCC(C)C`, for which the Potency result is “inactive”. On the same count and under the same terms, the result for `O=C(c1ccccc1)C1CCC1` reads “inactive”; that for `C=C(C)CCCC`, “inactive”. On to `O=C(O)c1ccc2c(c1)nc(C(=O)NC1CCN(C3CC3)CC1)n2Cc1cc(-c2ccc(Cl)s2)on1`, for which the activity change, negative = inhibition was -24.8% [at 23.8 µM] (inactive). In the case of `COc1cc(OC)cc(OC)c1`, the Potency result is “inactive”. On the same count and under the same terms, then `CCOc1ccc(NC(=O)OC(C)C)cc1OCC`, with “inactive”; and `O=C1N(c2ccccc2)c2ccccc2C1(Cc1ccncc1)Cc1ccncc1`, with “inactive”; and `CC(S)C(=O)NCC(=O)O` (stereo not given), with “inactive”.

As to `NC(=O)c1c(Cl)cccc1Cl`, the Potency entry was “inactive”. Still for that read-out and setting: the result for `O=C(O)CCCCCCCCCCCBr` reads “inactive”; that for `Cc1cc(C(C#N)c2ccc(Cl)cc2)c(Cl)cc1NC(=O)c1cc(I)cc(I)c1O` (stereo not given), “inactive”; that for `O=Cc1cccc(Br)c1`, “inactive”.

As for `CC(C)=CCC/C(C)=C/CC/C(C)=C/CCC(=O)OC/C=C(\C)CCC=C(C)C`, the Potency entry was “inactive”. Consider `O=C(Cn1ccnc1[N+](=O)[O-])NCCO`, for which the Potency entry was “inactive”. Same read-out and setting: then `CO[C@H]1C=CO[C@@]2(C)Oc3c(C)c(O)c4c(O)c(cc(O)c4c3C2=O)NC(=O)/C(C)=C\C=C/[C@H](C)[C@H](O)[C@@H](C)[C@@H](O)[C@@H](C)[C@H](OC(C)=O)[C@@H]1C`, with “inactive”; and `CC(C)COC(=O)COc1ccc(Cl)cc1Cl`, with “inactive”; and `CCCCCC(C)OC(=O)COc1ccc(Cl)c2cccnc12` (stereo not given), with “inactive”. On the same count and under the same terms, the result for `CC(C)C(=O)OCC(C)(C)C(O)C(C)C` (stereo not given) reads “inactive”. The same measure, in the same setting: the result for `CC(C)CCOC(=O)c1ccc(N(C)C)cc1` reads “inactive”. `COc1cc(C(=O)NC2CCCNC2)cc(OC)c1OC` (stereo not given): the Potency entry is “inactive”. Take `N#CSCSc1nc2ccccc2s1`: the Potency result was “inactive”. Turning to `CN(C)CCN1CCN(c2cccc(Cl)c2)C1=O`, the Potency result was “inactive”. Take `O=C(Nc1ccc(Cl)cc1)Nc1ccc(Cl)c(C(F)(F)F)c1`: the Potency result was “inactive”.
